PubChem BioAssay
The source made the active and inactive calls.

target: Dihydroorotate dehydrogenase (quinone), mitochondrial (Plasmodium falciparum (isolate 3D7)) (UniProt Q08210); test: inhibition of P. falciparum DHODH – biochemical, C-terminal His tag, absorbance 600 nm, primary screen (AID 1175); settings: PfDHODH enzyme, DCIP absorbance 600 nm; higher = more signal, called active from +8 up or from −8 down;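 further: recombinant parasite enzyme with a five histidine tag at its C terminus; test concentration not given here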
Sequence (Q08210 whole entry, looked up): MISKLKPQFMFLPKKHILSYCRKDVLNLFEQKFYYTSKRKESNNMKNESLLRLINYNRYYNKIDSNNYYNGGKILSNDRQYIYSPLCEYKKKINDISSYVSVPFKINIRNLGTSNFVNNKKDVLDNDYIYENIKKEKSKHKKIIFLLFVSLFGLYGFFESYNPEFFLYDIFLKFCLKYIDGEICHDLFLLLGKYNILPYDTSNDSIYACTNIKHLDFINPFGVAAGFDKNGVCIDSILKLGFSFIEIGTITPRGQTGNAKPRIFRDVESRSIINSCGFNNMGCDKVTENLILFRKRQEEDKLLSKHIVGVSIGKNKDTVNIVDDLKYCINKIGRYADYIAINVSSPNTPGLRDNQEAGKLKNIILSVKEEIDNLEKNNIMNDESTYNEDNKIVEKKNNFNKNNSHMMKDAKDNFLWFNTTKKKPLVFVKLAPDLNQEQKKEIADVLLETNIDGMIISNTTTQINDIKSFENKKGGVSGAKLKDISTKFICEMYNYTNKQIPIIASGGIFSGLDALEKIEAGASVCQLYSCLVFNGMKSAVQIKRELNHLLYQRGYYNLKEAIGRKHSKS

Composite z-score, inactive:
Cc1ccc(S[C@]2(C(=O)O)CC(=O)N(Cc3cc(C(F)(F)F)cc(C(F)(F)F)c3)[C@@H]2c2ccc(CO)cc2)cc1 -0.254, CC(C)Cc1ccc(CN2CC[C@@H](NC(=O)Nc3ccccc3)C2)cc1 0.545, C=CC1c2cc(O)c(OC)cc2CCN1Cc1cc2c(cc1Br)OCO2 (stereo unspecified) -7.6, O=C1O[C@H](c2ccccc2)[C@H](c2ccccc2)N2[C@H]1[C@@H](C(=O)N1CCN(c3ncccn3)CC1)[C@]1(C(=O)Nc3ccc(C#CC4(O)CCCCCC4)cc31)[C@H]2c1ccc(OCCO)cc1 -0.884, COC(=O)C(CC#Cc1ccc2c(c1)[C@]1(C(=O)N2)[C@H](c2ccccc2OCCO)N2[C@H](c3ccccc3)[C@H](c3ccccc3)OC(=O)[C@H]2[C@@H]1C(=O)NC[C@H](O)c1ccccc1)C(=O)OC -4.58, Cc1ccccc1C(O)C1C=CC2C(=O)N(C)C(=O)C2N1N(c1ccccc1)c1ccccc1 (stereo unspecified) 0.0842, CCC[C@@H]1C[C@@]1(CCC)[C@@H](NC(=O)OCc1ccccc1)c1ccc(-c2ccccc2)cc1 -0.251, CN(C)C(=O)C1N=C(c2ccc(OCCCO)cc2)N(c2ccccc2)O1 (stereo unspecified) -1.01, O=C1O[C@H](c2ccccc2)[C@H](c2ccccc2)N2[C@H]1[C@@H](C(=O)O)[C@]1(C(=O)Nc3ccc(C#CC4=CCCCC4)cc31)[C@H]2c1ccc(O)cc1 -4.56, C=CCOC(=O)[C@H]1[C@@H]2C(=O)O[C@@H](c3ccccc3)[C@@H](c3ccccc3)N2[C@@H](c2ccc(OCCOC(=O)[C@H]3C[C@H]4C(=O)N[C@@H](CCCCNC(C)=O)C(=O)N4[C@H]3c3ccc(O)cc3)cc2)[C@]12C(=O)Nc1ccccc12 -0.875, CN1C(=O)C2C=CC(C(O)c3cccc4ccccc34)N(N3CCCCC3)C2C1=O (stereo unspecified) -0.0243, C=CCOC(=O)[C@H]1[C@@H]2C(=O)O[C@@H](c3ccccc3)[C@@H](c3ccccc3)N2[C@@H](c2ccc(OCCOC(=O)[C@@H]3C[C@@H]4C(=O)N5CCC[C@H]5C(=O)N4[C@@H]3c3ccc(O)cc3)cc2)[C@]12C(=O)Nc1ccc(I)cc12 -1.13, O=C1C2C=CC(C(O)c3ccccc3)N(Nc3ccccc3F)C2C(=O)N1c1ccccc1 (stereo unspecified) -0.104, CN(C)c1ccc(C(O)C2C=CC3C(=O)N(c4ccccc4)C(=O)C3N2Nc2ccc([N+](=O)[O-])cc2)cc1 (stereo unspecified) 0.835, [N-]=[N+]=NCc1ccccc1[C@H]1OC(c2ccc(OCCCO)cc2)=N[C@@]1(CCS(=O)(=O)c1ccccc1)C(=O)N1CCCCC1 0.716, C=CCOC(=O)[C@H]1[C@@H]2C(=O)O[C@@H](c3ccccc3)[C@@H](c3ccccc3)N2[C@@H](c2ccc(OCCOC(=O)[C@@H]3C[C@@H]4C(=O)N[C@@H](CCCCNC(C)=O)C(=O)N4[C@@H]3c3ccc(O)cc3)cc2)[C@]12C(=O)Nc1ccc(I)cc12 0.158, COc1cc2c(cc1OC)CN(C(=O)[C@@H]1[C@H]3C(=O)O[C@H](c4ccccc4)[C@H](c4ccccc4)N3[C@H](c3ccc(OCCO)cc3)[C@@]13C(=O)Nc1ccc(C#CC4(O)CCCCCC4)cc13)CC2 -1.3, C=C(/C(=C/C[C@H](OC(C)=O)c1ccccc1OCCO)c1cc(C(=O)OC)ccc1OC)C(C)C -1.96, CCOC(=O)C[C@H]1[C@H](OC(=O)c2cc3ccccc3oc2=O)[C@@H](NC(=O)c2ccc(-c3ccccc3)cc2)c2cc(OCCCO)ccc2N1C(=O)c1ccc2ccccc2n1 -0.0286, CN(C)CCCCNC(=O)[C@@H]1C[C@@H]2C(=O)N[C@@H](Cc3ccccc3)C(=O)N2[C@@H]1c1cccc(OCCO)c1 -2.56, COc1ccc([Si](C)(C)[C@@H]2[C@@H](CCO)O[C@]3(C(=O)N(Cc4ccc(N5CCCCC5=O)cc4)c4ccccc43)[C@H]2C)cc1 -3.05, COCCOC(=O)N1C(=O)[C@@]2(c3cc(C#CC4=CCCCC4)ccc31)[C@H](c1ccccc1OCCO)N1[C@H](c3ccccc3)[C@H](c3ccccc3)OC(=O)[C@H]1[C@@H]2C(=O)Nc1nc2ccccc2s1 -0.291, CCCCC(=C=CC[C@@H](O)c1ccccc1OCCO)C[C@@H](O)COCc1ccccc1 -2.09, Cc1ccc(S[C@]2(C(=O)NCC(F)(F)F)CC(=O)N(Cc3ccccc3)[C@@H]2c2ccc(CO)cc2I)cc1 0.343, O=C(NCC(F)(F)F)[C@@H]1c2ccccc2C(=O)N(Cc2cc(F)cc(C(F)(F)F)c2)[C@H]1c1ccc(CO)cc1 0.94, C=C(CCCC)/C(=C/C[C@@H](OC(=O)c1ccncc1)c1ccccc1OCCO)c1cnc2ccccc2c1 -3.38, [N-]=[N+]=Nc1ccccc1C[C@]1(C(=O)N2CCOCC2)N=C(c2ccc(OCCCO)cc2)O[C@H]1c1ccccc1 0.404, CCCNC(=O)[C@@H]1c2ccccc2C(=O)N(C(C)C)[C@H]1c1ccc(CO)cc1 -0.185, O=C1O[C@H](c2ccccc2)[C@H](c2ccccc2)N2[C@H]1[C@@H](C(=O)Nc1nc3ccccc3s1)[C@]1(C(=O)Nc3ccc(C#CC4(O)CCCCCC4)cc31)[C@H]2c1ccccc1OCCO -1.28, O=C1OCC=C[C@H]2OC34C=CCN(Cn5nnc6ccccc65)C(=O)[C@H]3N(CCCO)C(=O)[C@@H]4[C@@H]12 (stereo partly specified) -2.85, COC(=O)[C@@]1(Cc2ccccc2)[C@H]2c3cc(C(=O)N(C)C)n(Cc4c(CO)[nH]cc(C)c4=O)c3C[C@H]2CN1C(=O)c1ccccc1 0.0442, COC(=O)[C@@]1(Cc2ccc(OC)cc2)[C@H]2c3cc(C(=O)N(C)C)n(Cc4ccc(Cl)c(C(F)(F)F)c4)c3C[C@H]2CN1C(=O)c1ccccc1 0.381, C=CCNC(=O)[C@H]1[C@@H]2C(=O)O[C@@H](c3ccccc3)[C@@H](c3ccccc3)N2[C@@H](c2ccc(O)cc2)[C@]12C(=O)N(C(=O)OCCOC)c1ccccc12 0.747, CCCCCCCCCCC(O)C1C=CC2C(=O)N(C)C(=O)C2N1NC(=O)OC(C)(C)C (stereo unspecified) 1.1, NC(N)=NCCCn1cc(CNC(=O)[C@@H](N)Cc2ccccc2)nn1 -2.75, CCOC(=O)C1CCCCN1 (stereo unspecified) -0.254
